Pf Dd2 growth: blocks growth of Plasmodium falciparum Dd2 parasites; P. falciparum Dd2 growth, SYBR Green, 72 h; hits give low values; activity change, % at 10 µM; actives 2.3% (n = 94,000); AID 1159554; in the data active = activity change below about -80%; inconclusive = no clear call, values can overlap the other calls
T cruzi growth-1: blocks T. cruzi growth in NIH3T3 culture; T. cruzi beta-gal in NIH3T3, GalScreen luminescence, 90 h; inhibition, % at 8.34 µM; actives 5.9% (n = 77,000);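 active = mean inhibition above about 93%, with at least 55% of replicates each passing it, limit read from the data, passing the limit was not always enough; inconclusive = only one of those two conditions holds; inactive = neither condition holds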
C diff growth: C. difficile growth inhibition; growth activity, negative = inhibition, % at 16 µg/mL (by protocol); AID 1259249; Clostridium difficile clinical isolate growth, OD600, 24 h; hits give low values; actives 0.25% (n = 86,000);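 active = mean growth activity at or below -80% and every replicate also at or below -80%; inconclusive = mean at or below -80% but some replicate above -80%; inactive = mean growth activity above -80%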;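 also: 0% = DMSO wells and -100% = levofloxacin 16 µg/mL wells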
T cruzi growth-2: blocks T. cruzi growth in NIH3T3 host cells; shares compounds with T cruzi growth-1; T. cruzi beta-gal in NIH3T3, GalScreen luminescence, 90 h; inhibition, % at 8.35 µM; actives 72% (n = 5,600); AID 651739;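 active = mean replicate inhibition above about 95% and at least 55% of replicates individually reaching it, limit read from the data; inconclusive = only one of the two criteria is met; inactive = neither criterion is met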
T cruzi growth-3: blocks T. cruzi growth in NIH3T3 host cells. shares compounds with T cruzi growth-1. T. cruzi beta-gal in NIH3T3, GalScreen luminescence, 90 h. inhibition, % at 2.09 µM. actives 21% (n = 5,600);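 active = mean inhibition above about 95%, with at least 55% of replicates also reaching it, limit read from the data; inconclusive = meets just one of the two conditions; inactive = meets neither condition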;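 also: plate controls were neutral control median for no effect and positive control median for full effect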
3T3 cytotox: cytotoxicity in mouse NIH/3T3 fibroblasts. AID 651742. NIH/3T3 viability, CellTiter-Glo ATP luminescence, 90 h. actives 14% (n = 5,600). shares compounds with T cruzi growth-1. cytotoxicity (signal decrease), % at 8.35 µM;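 active = mean signal decrease across replicates above about 35% based on untreated-well scatter, with enough replicates individually passing, limit read from the data; inconclusive = no rule stated though some were filed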;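 also: 0% = median of neutral control wells and 100% = median of positive control wells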
3T3 cytotox 2: NIH/3T3 (mouse) viability loss; shares compounds with T cruzi growth-1; NIH/3T3 viability, CellTiter-Glo ATP luminescence, 90 h; inhibition, % at 24.9 µM; actives 56% (n = 5,600);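 active = mean loss of cell viability signal at or above a set limit, and enough replicates individually reaching it; inconclusive = meets only the mean limit or only the replicate share; inactive = meets neither condition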;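 also: 0% = median of neutral control wells and 100% = median of positive control wells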
Active calls of the source: *; ? = inconclusive; . = not tested or not shown; ! = repeats disagree. Most compounds without a hit are left out; they make up all but 6.7% or so of the library.

SMILES | Pf Dd2 growth | T cruzi growth-1 | C diff growth | T cruzi growth-2 | T cruzi growth-3 | 3T3 cytotox | 3T3 cytotox 2
O=C(c1cccc(F)c1)N1CCCCN2[C@@H](CO)[C@@H](c3ccc(-c4cccnc4)cc3)[C@@H]2C1 | 5 | 8 | -5 | . | . | . | .
CCCNC(=O)[C@@H]1[C@@H](CO)[C@@H]2Cn3c(ccc(-c4ccc(OC)cc4)c3=O)[C@H]1N2CC | -3 | . | -6 | . | . | . | .
O=C(c1ccc(F)cc1)N1CC[C@@H]2[C@@H](CO)Nc3ccc(C#Cc4ccc(F)cc4)cc3[C@@H]21 | -33 | 78 | 13 | . | . | . | .
CO[C@H]1CN(C)C(=O)c2cc(NS(=O)(=O)c3cccc(Cl)c3)ccc2OC[C@@H](C)NC[C@@H]1C | 1 | -9 | . | . | . | . | .
COc1ccc(NC(=O)N(C)C[C@@H]2Oc3ccc(NS(=O)(=O)c4ccc(F)cc4)cc3C(=O)N([C@@H](C)CO)C[C@H]2C)cc1 | 48 | -61 | . | . | . | . | .
C[C@@H]1CCCCO[C@@H](CN(C)S(=O)(=O)c2ccc(Cl)cc2)[C@@H](C)CN([C@@H](C)CO)C(=O)c2cc(NC(=O)CCC(F)(F)F)ccc2O1 | ? | 58 | 0 | . | . | . | .
CC=Cc1ccc2n(c1=O)C[C@@H]1[C@@H](CO)[C@H](C(=O)NCc3ccccn3)[C@H]2N1CC1CC1 (mixture of isomers) | 1 | 60 | -4 | . | . | . | .
C[C@H]1CN([C@@H](C)CO)C(=O)c2cccc(NC(=O)c3ccncc3)c2O[C@H]1CN(C)Cc1ccc(C(F)(F)F)cc1 | 4 | 94 | 6 | . | . | . | .
O=C([C@@H]1[C@@H](CO)[C@@H]2Cn3c(cccc3=O)[C@H]1N2C(=O)CC1CC1)N1CCc2ccccc2C1 | 5 | . | 4 | . | . | . | .
CCCNC(=O)N1[C@@H](CO)[C@H](c2ccccc2)[C@@H]1CNC(=O)c1cccc(F)c1 | -45 | 102* | -1 | -3 | 12 | -19 | -2
C[C@H](CO)N1C[C@H](C)[C@@H](CN(C)C(=O)Nc2ccc(C(F)(F)F)cc2)Oc2c(NC(=O)c3ccc(-c4nccs4)cc3)cccc2C1=O | 12 | 71 | . | . | . | . | .
COc1ccc(NC(=O)N(C)C[C@H]2Oc3c(NC(=O)c4cnccn4)cccc3C(=O)N([C@H](C)CO)C[C@@H]2C)cc1 | 13 | -134 | -2 | . | . | . | .
C[C@H]1CCCCO[C@H](CN(C)C(=O)Cc2ccccc2)[C@@H](C)CN([C@@H](C)CO)C(=O)c2cc(NC(=O)Nc3ccc(F)cc3)ccc2O1 | -51 | 101* | -4 | 106* | -42 | -16 | 20
CN(C)CC(=O)N1[C@H](CO)[C@@H](c2ccc(C#CC3CCCCC3)cc2)[C@@H]1C#N | -20 | 99* | 2 | 102* | 66 | -12 | 106*
C[C@H](CO)N1C[C@H](C)[C@@H](CN(C)Cc2ccc(C(F)(F)F)cc2)Oc2ccc(NC(=O)Cc3ccccc3)cc2CC1=O | -20 | 106* | 7 | 95 | 101* | -1 | 104*
CC(=O)N1CCCCN2[C@H](CO)[C@@H](c3ccc(C#Cc4ccccc4F)cc3)[C@@H]2C1 | -24 | 113* | 3 | 108* | 40 | 36* | 101*
Cc1cccc(S(=O)(=O)N2CCCCN3[C@H](CO)[C@@H](c4ccc(-c5ccccc5)cc4)[C@H]3C2)c1 | -8 | 58 | 51 | . | . | . | .
CCS(=O)(=O)NCC[C@@H]1CC[C@@H](NC(=O)C2CCC2)[C@H](CO)O1 | -11 | . | 1 | . | . | . | .
CO[C@@H]1CN(C)C(=O)c2cc(NC(C)=O)ccc2OC[C@@H](C)N(Cc2ccncc2)C[C@@H]1C | -69 | -17 | . | . | . | . | .
COc1ccc(NC(=O)Nc2ccc3c(c2)C(=O)N([C@H](C)CO)C[C@@H](C)[C@@H](CN(C)S(=O)(=O)c2ccc(Cl)cc2)OCCCC[C@@H](C)O3)cc1 | -40 | . | -9 | . | . | . | .
N#C[C@H]1[C@@H](c2ccccc2)[C@@H](CO)N1S(=O)(=O)c1cccc(F)c1 | 19 | -26 | -4 | . | . | . | .
Cc1ccc(S(=O)(=O)N(C)C[C@H]2Oc3c(cccc3N(C)C)C(=O)N([C@@H](C)CO)C[C@H]2C)cc1 | -40 | 102* | 3 | 76 | 20 | 24 | 10
C/C=C/c1ccc([C@@H]2[C@@H](CO)N3CCCCN(S(=O)(=O)c4cccc(C)c4)C[C@@H]23)cc1 | -37 | 108* | 2 | 100* | 81 | -6 | 73*
Cc1cccc(-c2ccc([C@@H]3[C@@H](CO)N4CCCCN(C(=O)c5ccc6c(c5)OCO6)C[C@@H]34)cc2)c1 | -11 | 55 | -4 | . | . | . | .
CC(C)NC(=O)N1CCCCN2[C@H](C1)[C@H](c1ccc(C#C[C@H](C)O)cc1)[C@@H]2CO | 56 | 19 | -10 | . | . | . | .
SMILES | Pf Dd2 growth | T cruzi growth-1 | C diff growth | T cruzi growth-2 | T cruzi growth-3 | 3T3 cytotox | 3T3 cytotox 2
CO[C@H]1CN(C)C(=O)c2ccc(NC(=O)c3ccc(F)cc3)cc2OC[C@@H](C)N(C(=O)c2ccc(F)cc2)C[C@H]1C | -43 | 44 | . | . | . | . | .
COc1ccccc1C#Cc1ccc2c(c1)O[C@@H](CN(C)C)[C@H](C)CN([C@@H](C)CO)S2(=O)=O | -64 | . | 6 | . | . | . | .
C[C@@H]1CN([C@H](C)CO)S(=O)(=O)c2ccc(C3=CCCCC3)cc2O[C@@H]1CN(C)Cc1cccnc1 | -10 | . | -9 | . | . | . | .
C[C@@H]1CN([C@@H](C)CO)C(=O)c2cc(NS(=O)(=O)c3ccc(Cl)cc3)ccc2O[C@@H](C)CCCCO[C@H]1CN(C)CC1CC1 | -74 | 106* | -4 | 107* | 82 | 16 | 15
COc1ccc(S(=O)(=O)Nc2ccc3c(c2)C(=O)N([C@@H](C)CO)C[C@@H](C)[C@@H](CN(C)S(=O)(=O)c2cccs2)OCCCC[C@H](C)O3)cc1 | -54 | 22 | -11 | . | . | . | .
COc1ccccc1-c1cnc2c(c1)C(=O)N([C@H](C)CO)C[C@H](C)[C@@H](CN(C)Cc1ccncc1)O2 | 3 | 37 | 1 | . | . | . | .
O=C(C[C@H]1CC[C@@H]2[C@H](COC[C@@H](O)CN2C(=O)c2ccccc2F)O1)N1CCCCC1 | 17 | 17 | . | . | . | . | .
C[C@H]1CN([C@@H](C)CO)S(=O)(=O)c2ccc(C#CCN(C)C)cc2O[C@H]1CN(C)Cc1ccc2c(c1)OCO2 | -68 | 104* | 9 | 101* | 53 | 13 | 26*

From PubChem
